# The supplement of paper PMC11417369
# ± gives the standard deviation of the averaged measurements. Whole data set: some 25,000 sequences, median “ln(normalized median fluorescence intensity)” near 8.9, cut for the highest 2% near 10. The full list was thinned out, with the highest values kept by preference.
# Test system: PfAP2-LT AP2 domain (GST-tagged)
# Assay: gcPBM binding intensity (ln(normalized median fluorescence intensity)); higher = stronger DNA binding
# Method in brief: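 Each value is the highest Masliner-normalised natural-log median intensity across replicate spots of either orientation of a probe. The probes were primer-extended double-stranded 36-bp intergenic genomic sequences on an Agilent 4 × 180k array, alongside negative controls, exposed for 1 h to GST-tagged P. falciparum DNA-binding domains expressed in E. coli. Bound protein was picked up with Alexa488 anti-GST antibody and scanned at 488 nm.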
row,Sequence,gcPBM binding intensity (ln)
1,AATACAGACAGACACACACACAAAATAAAATACAAA [CACACA_site245],9.95 ± 0.38
2,TGCAGTCTGGAGAAACGTACATAGTATCTGGTAGCT [XGTACX_site4937],8.94 ± 0.57
3,CATATATATATATATTGTACAAGATTGTTTTTTTAT [XGTACX_site3913],8.79 ± 0.3
4,AACAAATTAATTCTAGTGCAGGACGTATTTGTGTAC [GTGCAC_site9907],8.88 ± 0.36
5,CAAAAAAACAAACACACACACACACCCATATATATA [CACACA_site3653],10.25 ± 0.085
6,CACAAAAAAAATTATACACACACACCCATATATATA [CACACA_site8255],9.82 ± 0.11
7,TAAAAAATATTATATACACACAGTATAAAAAAAAAT [CACACA_site4012],8.95 ± 0.49
8,ATATATAATATTTTTATTTTTATTTTTTTTTTATGA [TGCATGCA_negctrl_site577],8.34 ± 0.49
9,AATGTACCCACACCCACACACAAACAAATATATATA [CACACA_site2751],9.74 ± 0.29
10,TAGTATAATATGAACACACACACACCCACAAAAAAA [CACACA_site2009],10 ± 0.29
11,TATATATAAAAACACACACACACACCCTATAATTAT [CACACA_site4063],10.18 ± 0.042
12,AATAAATTGAAACACACACACACATATATATATATA [CACACA_site848],10.17 ± 0.042
13,AAAAAAAACGGACACACACACATAAATATATATAAA [CACACA_site4260],9.86 ± 0.34
14,ATTCTACACCCACATACACACATATATATATATATA [CACACA_site3426],10 ± 0.085
15,AAGAGAAATGGGCACACACACACATATTATAGATAT [CACACA_site6828],9.8 ± 0.21
16,GGTGATAATAAGCATACACACACACCCAAAAAAAAA [CACACA_site8137],9.59 ± 0.35
17,GTAAGAAACGGACACACACACATATATATATATATA [CACACA_site4593],10.39 ± 0.05
18,ATAGACAGCGCACAAACACACAAACACCCACCCACA [CACACA_site8043],9.99 ± 0.31
19,AAAAAAAATATGAAAACACACATATATAAATAAATA [CACACA_site113],8.88 ± 0.46
20,CATATACATCCACATACACACATACACCCATACACA [CACACA_site5038],9.66 ± 0.28
21,AATAATAAATATATATATATATATATATATATATTT [CACACA_negctrl_site786],9.04 ± 0.21
22,ATACATACATACATACGTACATATGTATATATATAT [XGTACX_site8498],9.23 ± 0.14
23,AAAAAACACCCATACACACACACACCGATATATATA [CACACA_site5808],10.2 ± 0.24
24,ATAATTATATTTAGTGGTACTACTTTTGATAATTAG [XGTACX_site6562],8.63 ± 0.42
25,TTTTCCTTTACATAATGTACACAAAAAAAAAAAAAA [XGTACX_site716],8.21 ± 0.35

row,Sequence,gcPBM binding intensity (ln)
1,CATACACCCGGACACACACACACACCCATATATAAT [CACACA_site4494],10 ± 0.35
2,CATATACATACACATACACACATACACCCATACACA [CACACA_site8514],9.68 ± 0.29
3,TTAACAAAGAAACACACACACACACCCAAAAAAAAA [CACACA_site516],10.2 ± 0.11
4,CGCATACACGGACACACACACACATATATATATATA [CACACA_site4520],10.23 ± 0.071
5,CCTAAATAAATGGACACACACATATATATATATATA [CACACA_site1439],9.85 ± 0.29
6,ATAAATATTGGGTGCACACACATAATATATATATAT [CACACA_site2272],9.59 ± 0.35
7,AAATGTACAGGACGCACACACATATATATATATATA [CACACA_site3674],10.11 ± 0.05
8,TGGAGATTTTTAAAGACACACAGGTAAGAATAATAA [CACACA_site1582],8.77 ± 0.47
9,AAAATTTTGGAACGTGCACACATATGTAATATATAT [CACACA_site9004],9.32 ± 0.37
10,TTAATATTTTGATGTGTACACATTAAAATAGTTTTA [CACACA_site5712],8.46 ± 0.48
11,TGATAATAAGCATACACACACACACCCAAAAAAAAA [CACACA_site721],10.2 ± 0.25
12,GAGAGAGAAATAAAAAGTACATACATATATATACAT [XGTACX_site2267],8.84 ± 0.58
13,AACACAAGAACAGAACGTACACACACATATATATAT [XGTACX_site7347],9.84 ± 0.13
14,ATAAATGACAGACACACACACAAAAAAAAAAAACAA [CACACA_site2626],9.84 ± 0.57
15,ATAAATACTAGGCACACACACATATAGATTTATATA [CACACA_site7064],9.77 ± 0.47
16,TCATAGTCTTAATGACTACACACCTAACTATGCATG [CACACA_site1839],9 ± 0.47
17,ATAATTTGGAAACACACACACACACCCACATATATA [CACACA_site2286],10.28 ± 0.064
18,TTATTATTTTATAACACACACATATATATTATATCT [CACACA_site1434],9.11 ± 0.35
19,CAAAAGGATAGGCACACACACACACCCATATATATA [CACACA_site2199],10.2 ± 0.23
20,GATATAAACGTATATGTACATATATATATATATATA [GTGCAC_negctrl_site186],10.1 ± 0.38
21,TACATATTTATATACACACACACACGGATATTTATA [CACACA_site7239],9.87 ± 0.45
22,TGTACCTACAAAATATGATATATTTTTATAAATTGT [XGTACX_negctrl_site498],8.51 ± 0.47
23,TAAATAAATACATACACACACATACAGATATATATA [CACACA_site5690],9.62 ± 0.26
24,AAAACAAACGGACACACACACATATATATATATATA [CACACA_site5924],10.2 ± 0.44
25,TAACATGATATATAATGTACATATAAGATATTTATA [XGTACX_site4383],8.79 ± 0.45
